# Unmarked numbers belong to inactive results. Calls of active or inactive are those of the source.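 The calls were made as follows: active = thallium flux through the channel raised or lowered by more than 3 SD from vehicle-only wells, actives on both sides; inactive = the rest.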
# Tested on: F380Y/beta2Delta
# Assay: modulators of BK channel variants, profiling panel, selectivity assay, cell-based, U2OS BacMam, thallium flux, beta subunits (AID 1259406);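 also: initial slope of Thallos dye fluorescence rise after thallium is added; log ratio against the mean of 0.3% DMSO vehicle wells on the same plate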
# Details: at 30 µM
row,SMILES,log fold change Tl+ flux
1,Clc1ccc(-c2nc(-c3cnccn3)no2)cc1,-0.00983
2,NNC(=O)Cc1csc2nc(-c3ccccc3)nn12,0.017
3,CN(C)C=Nc1cc(Cl)c(-n2cccc2)cc1Oc1ccc(Cl)cc1,-0.0305
4,Oc1ccccc1C=NCCN=Cc1ccccc1O,0.0233
5,CC(C)(C)OC(=O)N1CCC(c2nc(-c3ccc(Cl)s3)cs2)CC1,-0.0352
6,O=S(=O)(Cc1nc(-c2ccc3c(c2)OCCO3)cs1)c1ccccn1,0.0231
7,Cn1c(SCCS(=O)(=O)c2ccc(OC(F)(F)F)cc2)nnc1C(F)(F)F,-0.0119
8,Cc1ccc(S(N)(=O)=O)c(I)c1,0.0148
9,O=C(Nc1ccc(OC(F)(F)F)cc1)OC1CN(C(c2ccccc2)c2ccccc2)C1,-0.0434
10,CCN1CCC(O)(C#Cc2ccccc2)CC1,-0.0113
11,COC(=O)c1ccc(C=Cc2cccc(Cl)c2)s1,-0.00709
12,CCc1[nH]c(=S)[nH]c(=O)c1C#N,0.0255
13,O=C(CC1SC(=NC2CC3C=CC2C3)NC1=O)Nc1ccccc1Cl (stereo not drawn),0.0241
14,O=S(=O)(Cc1nc(C=Cc2cc(C(F)(F)F)cc(C(F)(F)F)c2)no1)c1ccc(Cl)cc1,0.000486
15,O=C1CSC(=S)N1N=Cc1cccnc1,0.0225
16,O=C(NC1CCSC1)c1ccccc1NS(=O)(=O)c1ccccc1 (stereo not drawn),-0.00638
17,CCOC(=O)c1nn(-c2ccc(C(C)(C)C)cc2)c(=O)c(C#N)c1C,-0.281 (active)
18,O=C(NNC(=O)c1ccc2nonc2c1)c1cccc(C(F)(F)F)c1,0.0509
19,CCOC(=O)C(C)Oc1ccc(NS(=O)(=O)c2cc(OC)ccc2OC)cc1Cl (stereo not drawn),-0.0957
20,O=C(Nc1ccc(-n2ccc(C(F)(F)F)n2)cc1)C1=Cc2cc(Cl)ccc2OC1,0.0253
21,CC(=O)c1sc(SCc2ccc(Cl)cc2)c2c1CC(C)(C)CC2=O,0.0184
22,Cc1cc(-c2nn(C)c(=O)c3ccccc23)cc(C)c1O,0.00813
23,Cn1ncc2ccccc2c1=O,0.0287

# Tested on: F380Y/beta4
# Assay: as above
# Details: at 30 µM
row,SMILES,log fold change Tl+ flux
1,N#Cc1ccc(NCCc2ccccn2)c([N+](=O)[O-])c1,-0.0514
2,Cc1cc(CNCC(O)C(F)(F)F)no1 (stereo not drawn),0.06
3,CSC(NCc1cccnc1)=C(C#N)S(=O)(=O)c1ccc(Cl)cc1,0.000772
4,Cc1c(C(=O)Nc2ccc(N3CCOCC3)c(Cl)c2)cnn1-c1ccc(F)cc1,0.0219
5,Cc1nc(C)c(C(=O)O)c(-c2ccsc2)c1C(=O)O,0.0238
6,CCCCCCCCCCCC(=O)N1CC(=O)NC(=O)C1,-0.0202
7,Cc1cccc(N=Cc2cc(Cl)cc(Cl)c2O)c1C,0.0885
8,Cc1ccc(I)cc1[N+](=O)[O-],-0.0253
9,Cc1ccccc1C=C1N=C(c2ccccc2)OC1=O,-0.0336
10,O=C(NNc1c(Cl)cccc1Cl)c1csc(Cc2c(Cl)cccc2Cl)n1,-0.048
11,CCSc1n[nH]c(=S)s1,0.00824
12,COc1cc(C(F)(F)F)nc2ccc(C#CCOC(=O)Nc3cccc(Cl)c3)cc12,0.0143
13,CC12CCC(c3c1nn(-c1ccccc1)c3C(F)(F)F)C2(C)C (stereo not drawn),0.00603
14,COC(=O)C1=C(C)NC(C)=C(C(=O)OC)C1c1ccccc1,0.0301
15,O=C(C(=NN=Cc1ccc2c(c1)OCO2)c1ccccc1)c1ccccc1,-0.0584
16,COc1ccc(Cl)cc1N1C(=O)C=C(c2ccccc2)C1=O,-0.00456
17,O=c1[nH]nc(N2CCSCC2)[nH]1,0.0123
18,Clc1ccc(-c2nc(-c3cnccn3)no2)cc1,0.0205
19,NNC(=O)Cc1csc2nc(-c3ccccc3)nn12,0.00133
20,CN(C)C=Nc1cc(Cl)c(-n2cccc2)cc1Oc1ccc(Cl)cc1,-0.016

row,SMILES,log fold change Tl+ flux
1,Oc1ccccc1C=NCCN=Cc1ccccc1O,0.122 (active)
2,CC(C)(C)OC(=O)N1CCC(c2nc(-c3ccc(Cl)s3)cs2)CC1,-0.0115
3,O=S(=O)(Cc1nc(-c2ccc3c(c2)OCCO3)cs1)c1ccccn1,-0.00916
4,Cn1c(SCCS(=O)(=O)c2ccc(OC(F)(F)F)cc2)nnc1C(F)(F)F,0.00857
5,Cc1ccc(S(N)(=O)=O)c(I)c1,-0.000543
6,O=C(Nc1ccc(OC(F)(F)F)cc1)OC1CN(C(c2ccccc2)c2ccccc2)C1,-0.154 (active)
7,CCN1CCC(O)(C#Cc2ccccc2)CC1,-0.0547
8,COC(=O)c1ccc(C=Cc2cccc(Cl)c2)s1,-0.264 (active)
9,CCc1[nH]c(=S)[nH]c(=O)c1C#N,0.0765
10,O=C(CC1SC(=NC2CC3C=CC2C3)NC1=O)Nc1ccccc1Cl (stereo not drawn),-0.0131
11,O=S(=O)(Cc1nc(C=Cc2cc(C(F)(F)F)cc(C(F)(F)F)c2)no1)c1ccc(Cl)cc1,-0.0134
12,O=C1CSC(=S)N1N=Cc1cccnc1,0.0146
13,O=C(NC1CCSC1)c1ccccc1NS(=O)(=O)c1ccccc1 (stereo not drawn),0.00736
14,CCOC(=O)c1nn(-c2ccc(C(C)(C)C)cc2)c(=O)c(C#N)c1C,-0.097 (active)
15,O=C(NNC(=O)c1ccc2nonc2c1)c1cccc(C(F)(F)F)c1,0.00874
16,CCOC(=O)C(C)Oc1ccc(NS(=O)(=O)c2cc(OC)ccc2OC)cc1Cl (stereo not drawn),-0.104 (active)
17,O=C(Nc1ccc(-n2ccc(C(F)(F)F)n2)cc1)C1=Cc2cc(Cl)ccc2OC1,-0.0159
18,CC(=O)c1sc(SCc2ccc(Cl)cc2)c2c1CC(C)(C)CC2=O,-0.123 (active)
19,Cc1cc(-c2nn(C)c(=O)c3ccccc23)cc(C)c1O,-0.0513
20,Cn1ncc2ccccc2c1=O,0.0126

# From PubChem BioAssay
